Screens from PubChem.
Most compounds without a hit are left out; they make up all but 4.5% or so of the library.
aSyn 5UTR inh: MLPCN primary screen, SNCA 5' untranslated region; alpha-synuclein 5'UTR reporter, inhibitor activity; inhibition, % (tested at 7.5 µM); hit rate 0.82% among 300,000; AID 1813; in the data active = inhibition above about 60%;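 also: H4 neuroglioblastoma cells stably carrying SNCA 5'UTR luciferase fusion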
CSC inhib: cancer stem cell inhibition; cancer stem cell-like cells viability, luminescence; inhibition, % at 7.5 µM; hit rate 1.1% among 300,000; AID 2717; in the data active = inhibition above about 75%; tested in HMLE shEcad cells
Mdm2-MdmX inh: human Mdm2/MdmX binding inhibition. O15151+Q00987. SaOS-2 split-luciferase Mdm2/MdmX complementation, luminescence. inhibition, % at 8 µM. hit rate 3% among 330,000. AID 485346;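 active = inhibition of at least 50% at 8 µM in the primary screen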
697 NFkB inh: inhibitors of the PMA/ionomycin-induced NF-kB reporter in 697 B cells. hit rate 0.33% among 330,000. inhibition, % at 4 µM. 697 B-cell NF-kB luciferase reporter, 16 h. AID 435022; in the data active = inhibition above about 35%
Gli-Sufu antag: Gli-Sufu pathway antagonism; inhibition, % at 5 µM; Sufu-KO-LIGHT fibroblasts, Gli luciferase reporter luminescence; hit rate 0.74% among 340,000; AID 588413;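 active = inhibition above about 55%, limit read from the data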
Jurkat NFkB inh: lowers PMA/ionomycin-induced NF-kB signal in Jurkat cells; PMA/ionomycin-induced NF-kB luciferase reporter, luminescence; inhibition, % at 4 µM; hit rate 0.53% among 330,000; in the data active = inhibition above about 50%
Mdm2 MdmX conf: human Mdm2/MdmX binding inhibition, confirmed; shares compounds with Mdm2-MdmX inh; luminescent assay; inhibition, % at 8 µM; hit rate 55% among 10,000; in the data active = inhibition above about 40%
Full FLuc ctr: full-length luciferase inhibition in Mdm2/MdmX counter-screen | shares compounds with Mdm2-MdmX inh | SaOS-2 full-length luciferase counterscreen, luminescence | inhibition, % at 8 µM | hit rate 77% among 6,200 | AID 504607;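 active = mean inhibition at 8 µM reaching about 37%, which flags the compound as non-specific, limit read from the data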;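 also: p53-null SaOS-2 cells with luciferase driven by a doxycycline-inducible promoter; compound on cells about two nights before reading with doxycycline added after day one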
Of the large screens only hits and unclear results are named; the others gave an inactive call (follow-up assays come after a bar, where shown).

O=[N+]([O-])c1cccc(CN2CCN(Cc3ccc(Br)cc3)CC2)c1	none
CC1(C)C(=O)CCC2C1=CCC1C2CCC2(C)C(O)CCC12 (centres undefined)	none (no result: aSyn 5UTR inh, CSC inhib, Mdm2-MdmX inh, 697 NFkB inh, Jurkat NFkB inh)
Cc1cc(OCC(=O)NC(Cc2ccc(Cl)cc2)C(=O)O)c2c3c(c(=O)oc2c1)CCCC3 (centres undefined)	none
O=[N+]([O-])c1cc(F)c(N2CCCCC2)cc1Br	none
COc1ccc2c(c1O)C13CCN(C)C(C2)C1CCC(=O)C3 (centres undefined)	none
CC/C(=C\C=C\[C@@H]1C=C[C@@H]2CCC[C@H]2[C@@H]1C(=O)c1ccc[nH]1)[C@@H]1O[C@@H]([C@@H](C)C(=O)O)CC[C@@H]1C	CSC inhib 90.1, Mdm2-MdmX inh 83.9 | Mdm2 MdmX conf 74.1 | Full FLuc ctr 37.3
NCCc1ccc(OCc2ccccc2)c(OCc2ccccc2)c1	CSC inhib 106.2, Mdm2-MdmX inh 92.4 (no result: aSyn 5UTR inh) | Mdm2 MdmX conf inactive
CC12CCC3C(CC=C4CC(O)CCC43C)C1C/C(=C\c1cccc(F)c1)C2=O (centres undefined)	Mdm2-MdmX inh 59.9 | Mdm2 MdmX conf inactive
CCNc1cc(N2CCNCC2)ccc1[N+](=O)[O-]	none (no result: Gli-Sufu antag)
C=C1C(=O)O[C@@H]2C[C@@H](C)[C@H]3C=CC(=O)[C@]3(O)C[C@@H]12	Mdm2-MdmX inh 57.7 | Mdm2 MdmX conf inactive
CC(=O)NC(Cc1ccc(N(CCCl)CCCl)cc1)C(=O)O (centres undefined)	none
N#CC1c2ccccc2-n2nncc2CN1Cc1cc(Cl)cc(Cl)c1 (centres undefined)	none (no result: aSyn 5UTR inh, CSC inhib, Mdm2-MdmX inh, 697 NFkB inh, Jurkat NFkB inh)
CCCCn1c(=O)c(C(=O)NCc2ccc(Cl)cc2)c(O)c2ccccc21	CSC inhib 76, Mdm2-MdmX inh 52 | Mdm2 MdmX conf inactive
O=C(CSC1c2ccccc2-c2ccccc21)N/N=C/c1ccccc1O	CSC inhib 83.2, Mdm2-MdmX inh 82.4 | Mdm2 MdmX conf 75.8 | Full FLuc ctr inactive
COc1ccc(C(c2ccc(OC)cc2)C(Cl)(Cl)Cl)cc1	none (no result: aSyn 5UTR inh)
COc1ccc(/C=C/C(=O)c2c(O)n(CCC3=CCCCC3)c(=O)[nH]c2=O)cc1OC	Mdm2-MdmX inh 69.5 | Mdm2 MdmX conf inactive
Nc1c(C(=O)NCCc2ccccc2)c2nc3ccccc3nc2n1CCN1CCOCC1	Mdm2-MdmX inh 54.4 (no result: CSC inhib) | Mdm2 MdmX conf inactive
COC(=O)[C@@H]1[C@@H](C(=O)OC)C2(c3ccccc3-c3ccccc32)N(c2ccc(Cl)cc2)N1C#N	Mdm2-MdmX inh 100.6 | Mdm2 MdmX conf inactive
CC(C)(O)[C@@H]1[C@H]2OC(=O)[C@@H]1[C@]1(O)C[C@H]3O[C@]34C(=O)O[C@H]2[C@]14C (tested in a mixture with another compound)	none (no result: Gli-Sufu antag)
Cc1c2ccncc2c(C)c2c1[nH]c1ccccc12	aSyn 5UTR inh 114.1, CSC inhib 108.7, Mdm2-MdmX inh 98.5 | Mdm2 MdmX conf 92.2 | Full FLuc ctr inactive
Fc1c(F)c(F)c(N2CCNCC2)c(F)c1F	none
C[C@]12CC[C@@H](O)CC1=CCC1C2CC[C@]2(C)C(=O)[C@H](F)CC12 (some centres undefined)	none (no result: aSyn 5UTR inh)
Cc1ccccc1-n1c(/C=C/c2ccccn2)nc2ccccc2c1=O	Mdm2-MdmX inh 58 | Mdm2 MdmX conf inactive | Full FLuc ctr 67
COc1ccc(CCNC(=O)c2c(N)n(CCN3CCOCC3)c3nc4ccccc4nc23)cc1	Mdm2-MdmX inh 76.2 | Mdm2 MdmX conf inactive
Cc1cccc(-n2c(-c3ccccc3)nc3ccccc3c2=O)n1	none
